Results as given in PubChem BioAssay (NCATS).
Records with an inconclusive call do not appear. The source made the active and inactive calls. Calls come from the whole dose curve; as a rule, active = well fitted cell-killing curve with a large enough effect; inconclusive = small, poorly fitted or top-dose-only effect, or effect the other way; inactive = no such curve, though single readings can be large or run the other way.

How the values were obtained:
[1] = Quantitative High-Throughput drug screen in 47 multiple myeloma cell lines against the NCATS MIPE library collection: KMS28PE_JCRB cell viability assay (AID 1918983); note: nearly all actives have a fitted effect of over 35% in size
How it was run: (§1)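 500 cells/well per myeloma line exposed to pinned MIPE 4.0 compounds for 48 h at 37 °C, 5% CO2. Viability read as ATP by CellTiter-Glo luminescence, normalised to DMSO-only (100%) and media-only (0%) wells.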

[2] = Quantitative High-Throughput drug screen in 47 multiple myeloma cell lines against the NCATS MIPE library collection: L363_DSMZ cell viability assay (AID 1918984); note: nearly all actives have a fitted effect of over 40% in size
How it was run: as §1

[3] = Quantitative High-Throughput drug screen in 47 multiple myeloma cell lines against the NCATS MIPE library collection: KMS34_JCRB cell viability assay (AID 1918985); note: nearly all actives have a fitted effect of over 40% in size
How it was run: as §1

[4] = Quantitative High-Throughput drug screen in 47 multiple myeloma cell lines against the NCATS MIPE library collection: OCIMY5_PLB cell viability assay (AID 1918988); note: nearly all actives have a fitted effect of over 65% in size
How it was run: as §1

[5] = Quantitative High-Throughput drug screen in 47 multiple myeloma cell lines against the NCATS MIPE library collection: OPM1_PLB cell viability assay (AID 1918989); note: nearly all actives have a fitted effect of over 40% in size
How it was run: as §1

[6] = Quantitative High-Throughput drug screen in 47 multiple myeloma cell lines against the NCATS MIPE library collection: SKMM1_PLB cell viability assay (AID 1919863); conditions: SKMM1 myeloma viability, CellTiter-Glo ATP, 48 h; viability: active compounds read low; note: nearly all actives have a fitted effect of over 35% in size
How it was run: as §1

[7] = Quantitative High-Throughput drug screen in 47 multiple myeloma cell lines against the NCATS MIPE library collection: U266_ATCC cell viability assay (AID 1919864); note: nearly all actives have a fitted effect of over 35% in size
How it was run: as §1

[8] = Quantitative High-Throughput drug screen in 47 multiple myeloma cell lines against the NCATS MIPE library collection: XG6_PLB cell viability assay (AID 1919865); note: nearly all actives have a fitted effect of over 40% in size
How it was run: as §1

[9] = Quantitative High-Throughput drug screen in 47 multiple myeloma cell lines against the NCATS MIPE library collection: XG1_PLB cell viability assay (AID 1919866); note: nearly all actives have a fitted effect of over 35% in size
How it was run: as §1

[10] = Quantitative High-Throughput drug screen in 47 multiple myeloma cell lines against the NCATS MIPE library collection: OCIMY7_PLB cell viability assay (AID 1918987); conditions: OCI-MY7 myeloma viability, CellTiter-Glo ATP, 48 h; viability (% of DMSO): at 45.8 µM (top of the series); note: nearly all actives have a fitted effect of over 65% in size
How it was run: as §1
Potency is the fitted concentration of half-maximal effect.

COc1cc2ncnc(Nc3ccc(F)c(Cl)c3)c2cc1OCCCN1CCOCC1
active: Potency [1] 42.9 µM | Potency [2] 8.55 µM | Potency [3] 42.9 µM | Potency [4] 2.15 µM | Potency [5] 4.29 µM | Potency [6] 67.9 µM | Potency [7] 30.3 µM | Potency [8] 0.0762 µM | Potency [9] 3.03 µM

C[N+]1(C)[C@@H]2CC(OC(=O)[C@H](CO)c3ccccc3)C[C@H]1[C@H]1O[C@@H]12 (stereo partly drawn)
inactive: Potency [1] | Potency [2] | Potency [3]
active: Potency [8] 23.5 µM

Oc1ccc(C2CCN(c3ccnc4ccccc34)CC2)cc1O
active: Potency [1] 16.6 µM | Potency [2] 18.7 µM | Potency [3] 16.6 µM | Potency [4] 14.8 µM | Potency [5] 16.6 µM | Potency [7] 3.32 µM | Potency [8] 6.62 µM
inactive: viability [6] 103%

O=c1cc(N2CCOCC2)oc2c(-c3cccc4c3sc3ccccc34)cccc12
inactive: Potency [7]
active: Potency [1] 14.8 µM | Potency [2] 8.33 µM | Potency [10] 1.18 µM | Potency [4] 20.9 µM | Potency [5] 4.18 µM | Potency [6] 11.8 µM | Potency [8] 5.9 µM | Potency [9] 6.62 µM

Nc1ncnc2c1nc(Cl)n2[C@@H]1O[C@H](CO)[C@@H](O)[C@@H]1O
active: Potency [1] 18.7 µM | Potency [2] 20.9 µM | Potency [3] 11.8 µM | Potency [10] 10.5 µM | Potency [4] 0.418 µM | Potency [6] 14.8 µM | Potency [7] 14.8 µM | Potency [8] 1.18 µM | Potency [9] 16.6 µM

c1cc(-c2sc(-c3ccncc3)c(-c3ccncc3)c2-c2ccncc2)ccn1
inactive: Potency [1] | Potency [3]
active: Potency [2] 3.32 µM | Potency [9] 11.8 µM

Cc1c(O)cccc1C(=O)N[C@@H](CSc1ccccc1)[C@H](O)CN1C[C@H]2CCCC[C@@H]2C[C@@H]1C(=O)NC(C)(C)C
active: Potency [1] 20.9 µM | Potency [2] 20.9 µM | Potency [3] 18.7 µM | Potency [10] 14.8 µM | Potency [4] 23.5 µM | Potency [5] 18.7 µM | Potency [6] 20.9 µM | Potency [7] 18.7 µM | Potency [8] 29.6 µM | Potency [9] 23.5 µM

CC(C)(C(=O)NCC(F)(F)C(F)(F)F)C(=O)N[C@@H]1C(=O)Nc2ccccc2-c2ccccc21
active: Potency [2] 3.72 µM | Potency [8] 16.6 µM
inactive: Potency [1] | Potency [3] | Potency [4] | viability [6] 128%

CC(=O)Oc1cc2c(s1)CCN(C(C(=O)C1CC1)c1ccccc1F)C2 (stereo not drawn)
active: Potency [1] 2.64 µM | Potency [2] 0.935 µM | Potency [10] 0.935 µM | Potency [4] 0.833 µM | Potency [7] 8.33 µM | Potency [8] 2.64 µM

CC(C)(C)COc1ccc(-n2cc(C(=O)O)cn2)cc1C#N
inactive: Potency [1] | Potency [2] | Potency [3] | viability [6] 120% | Potency [7] | Potency [8] | Potency [9]

CC[C@@H]1C=C(C)C[C@H](C)C[C@H](OC)[C@H]2O[C@@](O)(C(=O)C(=O)N3CCCC[C@@H]3C(=O)O[C@H](C(C)=C[C@@H]3CC[C@H](Cl)[C@H](OC)C3)[C@H](C)[C@@H](O)CC1=O)[C@H](C)C[C@H]2OC
active: Potency [1] 16.6 µM | Potency [2] 10.5 µM | Potency [3] 16.6 µM | Potency [10] 10.5 µM | Potency [4] 16.6 µM

CO[C@@H](C(=O)N1Cc2[nH]nc(NC(=O)c3ccc(N4CCN(C)CC4)cc3)c2C1)c1ccccc1
active: Potency [1] 6.62 µM | Potency [2] 18.7 µM | Potency [10] 0.332 µM | Potency [4] 6.62 µM | Potency [8] 20.9 µM

C=C1C(=O)OC2C=C(C)CCC=C(C)CCC12 (stereo not drawn)
active: Potency [1] 23.5 µM | Potency [2] 29.6 µM | Potency [3] 14.8 µM | Potency [10] 4.69 µM | Potency [6] 29.6 µM | Potency [7] 20.9 µM | Potency [9] 16.6 µM

COc1cccc2c1CCCC2CCCN1CCN(C2CCCCC2)CC1 (stereo not drawn)
inactive: Potency [3]
active: Potency [1] 14.8 µM | Potency [2] 16.6 µM | Potency [10] 13.2 µM | Potency [4] 16.6 µM | Potency [5] 20.9 µM | Potency [8] 23.5 µM | Potency [9] 18.7 µM

O=c1c(-c2ccc(O)cc2)coc2cc(O[C@@H]3O[C@H](CO)[C@H](O)[C@H](O)[C@H]3O)ccc12
inactive: Potency [1] | Potency [2] | Potency [3] | Potency [5] | viability [6] 171% | Potency [8]

CCCCCNC(=O)N1CCC(CN(Cc2ccc(Cl)cc2)Cc2ccc([N+](=O)[O-])s2)C1 (stereo not drawn)
active: Potency [1] 20.9 µM | Potency [2] 20.9 µM | Potency [3] 26.4 µM | Potency [10] 16.6 µM | Potency [4] 23.5 µM | Potency [6] 18.7 µM

CC(=O)N(C)C1(c2ccccc2)CCN(CCC[C@]2(c3ccc(Cl)c(Cl)c3)CCCN(C(=O)c3ccccc3)C2)CC1
active: Potency [1] 20.9 µM | Potency [2] 5.9 µM | Potency [10] 14.8 µM | Potency [4] 18.7 µM | Potency [5] 18.7 µM | Potency [8] 8.33 µM | Potency [9] 14.8 µM

CCn1cc(C(=O)O)c(=O)c2ccc(C)nc21
inactive: Potency [1] | Potency [2] | Potency [3] | viability [6] 130% | Potency [8]

Cc1ccc(F)c(NC(=O)Nc2ccc(-c3cccc4[nH]nc(N)c34)cc2)c1
active: Potency [1] 26.4 µM | Potency [2] 4.18 µM | Potency [3] 26.4 µM | Potency [10] 4.69 µM | Potency [4] 20.9 µM | Potency [5] 10.5 µM | Potency [7] 16.6 µM | Potency [8] 16.6 µM | Potency [9] 16.6 µM

NC(=O)NN=Cc1ccc([N+](=O)[O-])o1
active: Potency [2] 23.5 µM
inactive: Potency [1] | Potency [3] | viability [6] 122%

CNC1CCC(N(Cc2cccc(-c3ccncc3)c2)C(=O)c2sc3c(F)ccc(F)c3c2Cl)CC1 (stereo not drawn)
active: Potency [1] 16.6 µM | Potency [2] 11.8 µM | Potency [10] 0.0662 µM | Potency [4] 18.7 µM | Potency [5] 13.2 µM | Potency [6] 18.7 µM | Potency [8] 14.8 µM

CC[C@]1(O)C[C@@H]2CN(CCc3c([nH]c4ccccc34)[C@@](C(=O)OC)(c3cc4c(cc3OC)N(C=O)[C@@H]3C45CCN4CC=C[C@](CC)([C@H]45)[C@@H](OC(C)=O)[C@]3(O)C(=O)OC)C2)C1 (stereo partly drawn)
inactive: Potency [2]
active: Potency [1] 23.5 µM | Potency [3] 23.5 µM | Potency [10] 9.35 µM | Potency [4] 20.9 µM | Potency [6] 20.9 µM

CCC(CC)[C@H](NC(C)=O)[C@@H]1[C@H](O)[C@@H](C(=O)O)C[C@@H]1N=C(N)N
inactive: Potency [1] | Potency [2] | Potency [3] | Potency [5] | Potency [8] | Potency [9]

O=C1c2ccccc2-[n+]2ccc3c([nH]c4ccccc43)c21
active: Potency [1] 2.35 µM | Potency [2] 3.72 µM | Potency [3] 0.833 µM | Potency [4] 1.05 µM | Potency [5] 0.935 µM | Potency [6] 2.96 µM | Potency [7] 2.35 µM | Potency [8] 1.48 µM | Potency [9] 1.05 µM

CC(C)C(C)C=CC(C)C1CCC2C3=CC=C4CC(O)CCC4(C)C3CCC21C (stereo not drawn)
active: Potency [1] 16.6 µM | Potency [4] 23.5 µM
inactive: Potency [2] | Potency [3] | Potency [5] | viability [6] 135% | Potency [8]

Clc1ccc(C(c2ccc(Cl)cc2)n2cc[n+](CC(OCc3ccc(Cl)cc3Cl)c3ccc(Cl)cc3Cl)c2)cc1 (stereo not drawn)
active: Potency [1] 20.9 µM | Potency [2] 6.62 µM | Potency [3] 16.6 µM | Potency [4] 14.8 µM | Potency [5] 11.8 µM | Potency [6] 20.9 µM | Potency [8] 6.62 µM

COCCOC(=O)C1=C(C)NC2=C(C(=O)CC(c3ccccc3OC)C2)C1c1cccc(O)c1 (stereo not drawn)
active: Potency [1] 5.9 µM | Potency [2] 0.001 µM | Potency [10] 2.64 µM | Potency [4] 8.33 µM | Potency [6] 10.5 µM | Potency [7] 13.2 µM | Potency [8] 2.64 µM | Potency [9] 4.18 µM

O=C(NCc1ccccc1)c1csc(Nc2ccncn2)n1
active: Potency [1] 16.6 µM | Potency [2] 10.5 µM | Potency [3] 23.5 µM | Potency [10] 8.33 µM | Potency [5] 13.2 µM | Potency [6] 18.7 µM | Potency [8] 18.7 µM | Potency [9] 16.6 µM

CN1[C@@H]2CCC[C@@H]1CC(NC(=O)c1nn(C)c3ccccc13)C2 (stereo partly drawn)
inactive: Potency [1] | Potency [2] | Potency [3] | Potency [4] | Potency [5] | viability [6] 111% | Potency [8] | Potency [9]

CC(C)(C)OC(=O)N[C@H]1CCCCCC=C[C@@H]2C[C@@]2(C(=O)NS(=O)(=O)C2CC2)NC(=O)[C@@H]2C[C@@H](OC(=O)N3Cc4cccc(F)c4C3)CN2C1=O
inactive: Potency [1] | Potency [2] | Potency [3] | Potency [5] | viability [6] 123% | Potency [7] | Potency [8]

O=C1C(Cl)=C(NCCN2CCOCC2)C(=O)c2ncccc21
active: Potency [1] 4.18 µM | Potency [2] 3.72 µM | Potency [3] 4.18 µM | Potency [4] 2.35 µM | Potency [5] 7.43 µM | Potency [6] 4.18 µM | Potency [7] 5.9 µM | Potency [8] 7.43 µM | Potency [9] 6.62 µM

CC=C(C)C(=O)O[C@H]1C(C)=C[C@]23C(=O)[C@@H](C=C(CO)[C@@H](O)[C@]12O)[C@H]1[C@@H](C[C@H]3C)C1(C)C
active: Potency [1] 0.0372 µM | Potency [2] 4.69 µM | Potency [3] 20.9 µM | Potency [10] 14.8 µM | Potency [6] 0.0059 µM | Potency [8] 3.72 µM

CS(=O)c1ccc(-c2nc(-c3ccc(F)cc3)c(-c3ccncc3)[nH]2)cc1 (stereo not drawn)
inactive: Potency [1]
active: Potency [2] 24.1 µM | Potency [10] 9.59 µM | Potency [4] 19.1 µM | Potency [8] 42.9 µM | Potency [9] 38.2 µM

CN(C)Cc1cccc(N=C(c2ccccc2)c2c(O)[nH]c3cc(C(=O)N(C)C)ccc23)c1
active: Potency [1] 18.7 µM | Potency [2] 8.33 µM | Potency [10] 0.935 µM | Potency [4] 10.5 µM | Potency [5] 18.7 µM | Potency [7] 18.7 µM | Potency [8] 18.7 µM | Potency [9] 16.6 µM

O=C(O)C(O)Cc1ccc(O)c(O)c1 (stereo not drawn)
inactive: Potency [2] | Potency [8]
active: Potency [1] 23.5 µM | Potency [3] 18.7 µM | Potency [4] 23.5 µM | Potency [6] 11.8 µM | Potency [7] 26.4 µM
